Compounds with a hit are over-represented: about 5.1% of the library has one in this group of screens.
RAM inhibit: yeast RAM network inhibition | AID 868 | hit rate 1.8% among 190,000 | inhibition, % at 50 µM | S. cerevisiae dse1pr::URA3 reporter, 5-FOA growth OD615, 2 d; analog-sensitive cbk1-as2 kinase mutant strain;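 active means inhibition above a set limit, 3 SD over mean compound inhibition, cut at about 8.4% in these data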;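 further: 0% = DMSO-only wells with no growth and 100% = 10 µM 1-NA-PP1 full growth; inhibition rescues growth on 5-FOA so higher OD means more RAM inhibition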
ROMK primary: human ROMK K+ channel modulation, primary screen. B-score at 10 µM. P48048. hit rate 2% among 130,000. Tet-inducible ROMK, thallium flux fluorescence; actives lie on both sides. AID 1918;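 active means signal ratio slope over the read window, or its plate-corrected B-score, at least 3 SD from the plate mean, either direction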;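 further: B-score of the F/F0 ratio slope over 7 to 12 s after thallium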
Target sequence (P48048 whole entry, looked up): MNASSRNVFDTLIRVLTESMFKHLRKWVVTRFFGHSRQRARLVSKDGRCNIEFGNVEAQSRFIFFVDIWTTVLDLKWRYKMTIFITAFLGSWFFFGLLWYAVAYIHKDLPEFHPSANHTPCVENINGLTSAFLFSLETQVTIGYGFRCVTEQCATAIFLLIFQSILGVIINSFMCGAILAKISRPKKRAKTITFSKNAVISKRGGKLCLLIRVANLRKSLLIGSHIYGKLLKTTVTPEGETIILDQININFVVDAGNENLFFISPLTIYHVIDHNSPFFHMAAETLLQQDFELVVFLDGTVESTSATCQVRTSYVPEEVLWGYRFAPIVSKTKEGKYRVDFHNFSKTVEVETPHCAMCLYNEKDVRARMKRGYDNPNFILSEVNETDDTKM
S1P4 ag: activates the human S1P4 receptor; activation, % at 4.98 µM; hit rate 0.35% among 220,000; S1P4-expressing cell line, agonist reporter assay; O95977; in the data active means activation above about 11%;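 further: 0% = DMSO vehicle and 100% = reference agonist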
Target sequence (O95977 whole entry, looked up): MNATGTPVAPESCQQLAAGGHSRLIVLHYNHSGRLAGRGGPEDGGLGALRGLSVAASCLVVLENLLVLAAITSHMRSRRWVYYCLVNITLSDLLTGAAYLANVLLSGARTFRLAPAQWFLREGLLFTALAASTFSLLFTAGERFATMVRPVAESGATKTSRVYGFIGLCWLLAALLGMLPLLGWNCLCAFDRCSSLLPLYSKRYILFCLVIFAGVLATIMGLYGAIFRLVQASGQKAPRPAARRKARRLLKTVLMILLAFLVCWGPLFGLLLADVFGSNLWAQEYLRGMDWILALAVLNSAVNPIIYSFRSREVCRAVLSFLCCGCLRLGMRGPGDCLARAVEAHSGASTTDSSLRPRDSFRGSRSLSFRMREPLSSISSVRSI
S1P4 antagonist: human S1P4 receptor antagonism; S1P4-expressing cells, antagonist mode, reporter read-out; inhibition, % at 4.98 µM; hit rate 0.26% among 220,000; AID 1510; in the data active means inhibition above about 29%;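 further: 0% = wells stimulated with agonist and 100% = vehicle wells without agonist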
Cl transport mod: modulates chloride dependent transport by human KCC2. Q9H2X9. KCC2 cells, thallium flux FluoZin-2 fluorescence. B-score of Tl+ flux slope (higher = more flux/activation; lower = inhibition) at 10 µM. hit rate 2.2% among 190,000. AID 1456;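 active means thallium flux slope and its plate-corrected score both differing from the plate sample mean at a set confidence after two filtering rounds, in either direction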;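 further: slope of fluorescence scaled to starting intensity during 10 to 20 s after thallium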
S1P3 antagonist: blocks the human S1P3 receptor; AID 485; CHO S1P3 NFAT-BLA reporter, FRET fluorescence, antagonist mode; Q99500; hit rate 0.27% among 170,000; inhibition, % at 4.98 µM;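 active means inhibition above the plate cutoff, the mean inhibition of test wells on that plate plus 3 SD, cut at about 28% in these data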;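 further: cells challenged with S1P at its EC80 of 0.8 µM; blue over green emission ratio from cleaved BLA substrate after 4 h stimulation; 0% = S1P-stimulated wells and 100% = unstimulated DMSO-only wells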
KCC2 secondary: KCC2 (human) modulation, secondary assay; shares compounds with Cl transport mod; normalised thallium flux (F/F0 slope) at 10 µM; HEK293-KCC2, thallium flux, FluoZin2 fluorescence; hits give high values; hit rate 15% among 3,700;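 active means thallium flux slope above the same plate's solvent-only control mean plus 3 SD; inconclusive means the two replicate wells disagree; inactive means no significant difference from solvent-only control wells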
KCC2 bumet counter: thallium flux despite bumetanide block in KCC2 cells, secondary assay 3 | shares compounds with Cl transport mod | HEK293-KCC2 + bumetanide/ouabain, thallium flux FluoZin2; hits give high values | normalized thallium flux at 10 µM | hit rate 49% among 3,700;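 active means thallium entry rate above the same plate's blocked-transporter control wells by more than 3 SD; inconclusive means the two repeat wells disagree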;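 further: raw slope of fluorescence over initial fluorescence between 10 and 20 s after thallium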
KCC2 sec2: KCC2 (human) modulation, second secondary assay; shares compounds with Cl transport mod; HEK293-KCC2, thallium flux FluoZin2 fluorescence; actives lie on both sides; F/F0 rise rate, 10–20 s post-thallium; normalized thallium flux at 10 µM; hit rate 23% among 3,700;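 active means thallium flux slope more than 3 SD above or below the plate's solvent-only control mean, mostly below; inconclusive means the two repeat wells disagreed; inactive means no significant shift from solvent-only controls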;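 further: raw slope with 0.1% DMSO as baseline and bumetanide as block control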
HEK counter1: parental HEK flux effect, counter-screen; HEK293 parental cells, thallium flux FluoZin2, ouabain; baseline-ratio fluorescence slope, 10–20 s after thallium; AID 1716; shares compounds with Cl transport mod; thallium flux rate (normalised fluorescence) at 10 µM; hit rate 46% among 3,700;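 active means thallium flux rate significantly above the same plate's solvent-only control wells, beyond their mean plus 3 SD; inconclusive means the two replicate wells gave conflicting results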
KCC2 ouabain: modulates human KCC2 on retest with ouabain. shares compounds with Cl transport mod. HEK293-KCC2, thallium flux FluoZin2 fluorescence; bidirectional: low = inhibitor, high = activator. raw Tl+ flux slope (below DMSO = inhibition, above = activation) at 10 µM. hit rate 48% among 3,700;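 active means thallium flux slope beyond 3 SD from same-plate DMSO control mean in most replicates, usually higher, sometimes lower; inconclusive means repeat tests gave conflicting results; inactive means no significant difference from controls in most replicates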;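 further: slope of initial-normalized fluorescence between seconds 10 and 20 after thallium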
HEK293 Tl flux2: acts in parental HEK cells, second KCC2 counter-screen | shares compounds with Cl transport mod | HEK293 parental, thallium flux FluoZin-2 fluorescence slope | thallium flux slope at 10 µM | hit rate 33% among 3,700;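 active means thallium flux slope above the same plate's solvent-control mean plus 3 SD in both duplicate wells; inconclusive means duplicate wells that disagreed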;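 further: run without ouabain in cells lacking the KCC2 cotransporter; slope of fluorescence scaled to its starting value between 10 and 20 s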
Numbers without * were called inactive; ? = inconclusive; nt = not tested or not shown.

SMILES	RAM inhibit	ROMK primary	S1P4 ag	S1P4 antagonist	Cl transport mod	S1P3 antagonist	KCC2 secondary	KCC2 bumet counter	KCC2 sec2	HEK counter1	KCC2 ouabain	HEK293 Tl flux2
O=C(NC1CCCC1)c1sc(=S)n2c1[nH]c(=O)c1ccccc12	7.4	-1.42	0.2	-1.5	23.8*	-10.0	0.0155*	0.0522*	0.0301	0.0243*	0.0451*	0.0136*
CC(C)Cc1cc(C(=O)Nc2sc3c(c2C#N)CCC3)no1	10.5*	nt	-1.0	-6.3	4.8*	nt	0.00643	0.017*	0.0325	0.0174*	0.0272*	0.014*
Cn1c(/N=C/c2ccc3c(c2)OCO3)nc2ccccc21	0.0	0.555	1.6	-3.8	-3.13*	-6.3	0.00749	0.00442	?	0.00732	0.0171*	0.0101
Cc1ccc2c(c1)c(CC(=O)Nc1ccc(F)cc1)c(C(=O)O)n2C	0.2	-0.184	-4.0	-13.7	-0.0474	nt	nt	nt	nt	nt	nt	nt
Cc1cccc(CNC(=O)CCc2nnc(C3CCCCC3)o2)c1	3.1	-0.0925	3.0	-6.9	nt	-4.7	nt	nt	nt	nt	nt	nt
COc1cccc(/C=N/N2C(=O)CSC2=S)c1O	1.4	0.391	3.0	14.5	3.54*	4.9	0.0129*	0.0156*	0.0333	0.0105*	?	?
CCCC1CCC(=C(C#N)C(N)=O)CC1 (stereo unspecified)	0.1	-2.23	-0.9	-6.2	0.993	9.3	nt	nt	nt	nt	nt	nt
COc1cc(/C=N/NS(=O)(=O)c2ccc(C(C)(C)C)cc2)cc([N+](=O)[O-])c1O	1.1	nt	1.3	-2.0	-1.98	-5.8	nt	nt	nt	nt	nt	nt
CCOC(=O)c1sc(N2N=C(C)C(N=Nc3cccc(C)c3)C2=O)nc1C (stereo unspecified)	nt	2.11	0.8	5.1	21.9*	-10.5	0.00666	0.0264*	0.0384*	0.0161*	0.0355*	0.0185*
CC(=O)N1CCC(N(CCN2CCOCC2)C(=S)Nc2c(C)cccc2C)CC1	3.9	0.0044	-0.2	-11.2	0.773	-7.0	nt	nt	nt	nt	nt	nt
Cc1cc2c3c(c1)C(C)CC(C)(C)N3C(=O)C2=C(C#N)C#N (stereo unspecified)	nt	nt	0.6	3.4	0.352	-6.3	nt	nt	nt	nt	nt	nt
O=C(NC(=S)Nc1ccc(CN2CCOCC2)cc1)c1ccc([N+](=O)[O-])cc1	1.0	nt	0.1	-12.8	4.61*	1.0	0.00716	0.00969*	0.0347	0.0118*	0.0222	0.0132*
Cc1ccc(NC(=O)c2ccccc2NS(=O)(=O)c2ccc(Cl)s2)cc1	0.3	0.00196	0.6	-15.8	-3.71*	-3.2	0.00711	?	0.022*	0.00717	?	0.0101
O=C(Nc1ccc(-c2csnn2)cc1)C(Cl)(Cl)Cl	nt	nt	1.1	-4.6	0.56	15.7	nt	nt	nt	nt	nt	nt
COc1cc(OC)c(C(=O)/C=C/c2ccccc2)c(O)c1O	nt	nt	nt	nt	-1.55*	nt	0.00585	?	0.0263*	0.00704	?	0.0114
O=C(Nc1ccc(C(=O)N2CCOCC2)cc1)c1cccc([N+](=O)[O-])c1	1.1	-0.2	3.3	-7.8	-0.0827	2.0	nt	nt	nt	nt	nt	nt
C/C(=N\NC(=S)Nc1ccccc1)C1Cc2ccccc2C(=O)O1 (stereo unspecified)	nt	0.61	1.1	11.5	6.6*	-8.6	0.00705	0.0105*	0.0327	0.0113*	0.0225	0.0126*
N#Cc1c(-c2ccc(C(F)(F)F)cc2)cc(-c2ccccc2)[nH]c1=S	3.2	nt	1.5	-17.9	5*	-2.6	0.0201*	0.0222*	0.0402	?	0.0294*	0.0244*
O=c1[nH]nc(Sc2ncnc3sccc23)n1CCc1ccccc1	-0.2	nt	-2.0	16.4	-3.22*	-19.7	0.00958	0.0072	0.0314	0.0039	0.0186	0.0116
O=C(Nc1ccccc1)c1ccccc1CCc1ccccc1	2.8	0.751	1.1	4.4	0.925	nt	nt	nt	nt	nt	nt	nt
COC(=O)COc1c(Cl)cc(Cl)c2ccc(C)nc12	-0.5	-2.24	0.7	-7.4	6.21*	2.4	0.0157	0.0107*	0.0304	0.0109*	0.0193	0.014*
Cc1ccc(S(=O)(=O)N2CCOCC2)cc1NC(=O)COC(=O)c1cc(=O)c2ccccc2o1	2.5	0.716	0.0	-7.9	0.664	-6.1	nt	nt	nt	nt	nt	nt
CCOc1ccc(/C=C2\SC(=S)N(NS(=O)(=O)c3ccc(C)cc3)C2=O)cc1OC	nt	nt	0.6	-6.9	24*	-6.8	0.00655	0.0392*	0.029	0.0212*	?	0.0141*
O=[N+]([O-])c1ccc(NC(=S)NCCc2ccc(F)cc2)cc1	-0.7	nt	0.2	-13.2	-6.09*	-0.9	0.00691	0.00378	0.0215*	0.00522*	0.0102*	0.008*
COc1ccc(Cn2c(-c3ccc(OC)cc3)nc3c(c(=O)c4ccccc4n3C)c2=O)cc1	5.7	nt	0.5	-17.6	-0.903	-12.1	nt	nt	nt	nt	nt	nt
SMILES	RAM inhibit	ROMK primary	S1P4 ag	S1P4 antagonist	Cl transport mod	S1P3 antagonist	KCC2 secondary	KCC2 bumet counter	KCC2 sec2	HEK counter1	KCC2 ouabain	HEK293 Tl flux2
O=C(Nc1cnc2ccccc2c1)c1ccncc1	0.7	nt	-0.9	-8.2	0.208	-14.6	nt	nt	nt	nt	nt	nt
CCCOc1ccc(S(=O)(=O)NNC(=O)c2cc3ccccc3o2)cc1	4.5	-0.202	0.0	-13.6	-0.837	-5.0	nt	nt	nt	nt	nt	nt
O=C(/C=N/NC(=O)c1ccccc1Br)c1ccccc1	3.3	0.111	-1.0	0.4	8.02*	-9.3	0.00681	0.019*	0.0314	0.0198*	?	0.018*
S=C(Nc1ccccc1Cl)NC1CCN(Cc2ccccc2)CC1	3.4	nt	0.0	-0.4	-2.74	8.2	nt	nt	nt	nt	nt	nt
C=CCn1c(CNC(=O)c2cccs2)nnc1SCC(=O)c1ccc(Br)cc1	2.1	nt	0.3	-11.0	-5.08*	nt	0.00777	0.00507	0.0307	0.00654	0.0369*	0.0102
O=C(NNC1=C(C(=O)C(F)(F)F)CCC1)c1ccc(Br)cc1	1.6	1.99	4.5	-3.5	11.3*	nt	0.00963	0.0243*	0.0311	0.0151*	?	0.0122*

Screens deposited in PubChem by several laboratories.
